# Screens deposited in PubChem BioAssay by National Center for Advancing Translational Sciences (NCATS).
# The list is not random: actives were taken first. Their share in the collection is about 2.4%.
# WRN helicase inh = inhibitors of human WRN helicase | Potency, µM (series often up to 114 µM), for inactives: at the top dose activity change, negative = inhibition, actives largely listed as inhibitors | WRN helicase unwinding, fluorescent forked duplex, kinetic | 0.46% of 360,000 active; further: on the % scale 0 is the no-effect control and ±100 the full control effect; nearly all actives have a fitted effect of over 55% in size
#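 Kinetic fluorescence helicase assay: unwinding of a quenched forked DNA duplex (100 nM final) with 2 mM ATP final raises red fluorescence (525/598 nm). Compounds sat 15 min at room temperature with 20 nM WRN beforehand.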
# POLH inh = DNA polymerase eta (human) inhibition. recombinant Pol eta, fluorescent DNA replication assay. AID 588591. 1.2% of 390,000 active. Potency, µM (titrated, usually from 114 µM), for the others: at the top dose activity change, negative = inhibition, actives largely listed as inhibitors; further: on the % scale 0 is the no-effect control and ±100 the full control effect
#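 Pol eta at 10 nM preincubated with compounds 15 min at room temperature; reaction started with fluorescent substrate (50 nM final) and read kinetically at 0 and 10 min.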
# Pol beta inh = inhibitors of human DNA polymerase beta. 1.3% of 340,000 active. Pol beta primer extension/strand displacement, fluorescence kinetic. AID 485314. Potency, µM (top dose mostly 114 µM), for the others: at the highest dose activity change, negative = inhibition, actives largely listed as inhibitors; further: on the % scale 0 is the no-effect control and ±100 the full control effect
#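 Human Pol beta at 10 nM; strand-displacement substrate 50 nM final. Compound exposure 15 min at room temperature before start, reaction 10 min at room temperature.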
# POLK inh = DNA polymerase kappa (human) inhibition | Q9UBT6 | purified Pol kappa, fluorescent DNA synthesis assay, 10 min | Potency, µM (highest dose often 107 µM), for inactives: at the top dose activity, negative = inhibition, most hits filed as inhibitors | 0.53% of 400,000 active; further: on the % scale 0 is the no-effect control and ±100 the full control effect
#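 Activity was followed as the change in fluorescence between reads at 0 and 10 min after starting the reaction with 50 nM substrate. Beforehand, 10 nM polymerase had been preincubated with compound for 15 min at room temperature.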
# Pol iota inh = DNA polymerase iota (human) inhibition; Q9UNA4; Pol iota fluorescent replication assay, 10 min; Potency, µM (series often up to 115 µM), without a hit: at the highest dose activity, negative = inhibition, actives largely listed as inhibitors; 1% of 390,000 active; AID 588590
#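 Fluorescent replication assay read twice, at 0 min and 10 min after adding 50 nM (final) substrate. Enzyme (10 nM) and compounds were first incubated 15 min at room temperature; enzyme-free buffer wells were negative controls.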
# FEN1 inh = inhibitors of human flap endonuclease 1; P39748; Recombinant FEN1 flap cleavage, fluorescence, 15 min; Potency, µM (top dose mostly 114 µM), for the others: at the highest dose activity change, negative = inhibition, usual class: inhibitors; 0.35% of 390,000 active; AID 588795; further: on the % scale 0 is the no-effect control and ±100 the full control effect; nearly all actives have a fitted effect of over 65% in size
# Target sequence (P39748 whole entry, looked up): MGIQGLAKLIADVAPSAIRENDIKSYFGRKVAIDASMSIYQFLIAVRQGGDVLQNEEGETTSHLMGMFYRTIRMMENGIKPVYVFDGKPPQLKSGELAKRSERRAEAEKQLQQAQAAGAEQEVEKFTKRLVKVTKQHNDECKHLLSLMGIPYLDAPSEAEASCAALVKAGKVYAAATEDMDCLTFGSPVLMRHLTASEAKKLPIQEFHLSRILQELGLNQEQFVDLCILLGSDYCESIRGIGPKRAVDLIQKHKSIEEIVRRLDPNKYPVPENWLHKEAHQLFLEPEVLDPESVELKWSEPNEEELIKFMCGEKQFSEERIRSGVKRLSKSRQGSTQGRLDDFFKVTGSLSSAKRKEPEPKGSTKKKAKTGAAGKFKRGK
#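 Concentration–response screening of FEN1 (10 nM): 15 min compound preincubation at room temperature, reaction started with 50 nM substrate and read at 0 and 15 min. Corrected, normalized data were fitted by a four-parameter Hill equation.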
# The depositor's hits bear a star; ? = inconclusive; / = no result shown; ! = a repeat was not active; [ ] = another dose, or the depositor's remark. The call rests on the fitted dose curve; in most records, active means well fitted curve in the direction sought with a large enough effect; inconclusive means small, poorly fitted or top-dose-only effect, or another doubt; inactive means no such curve, though single readings can be large; an effect the other way counts as inactive or inconclusive. Potency means the concentration at half of the fitted maximal effect.
SMILES,WRN helicase inh,POLH inh,Pol beta inh,POLK inh,Pol iota inh,FEN1 inh
O=C1ON=C(c2ccccc2)/C1=C/c1ccc(OS(=O)(=O)c2ccccc2)cc1,?,?,-9%,-29%,-3%,-2%
O=C1c2cccc3cccc(c23)C(=O)N1OS(=O)(=O)c1ccccc1,5%[11.6 µM],-10%,-8%,0%,15%,?
CC[C@]1(c2ccccc2)NC(=O)NC1=O,/,/,/,-3%[12 µM],/,/
Cc1c(NC(=O)c2ccc3nsnc3c2)cccc1[N+](=O)[O-],-2%,2%,15%,?,25µM*,-16%
COc1ccc(OCC(=O)OCc2cc(=O)n3nc(C4CCCCC4)sc3n2)cc1,/,-28%,45µM*,-27%,?,-24%
Cc1cc(N/N=C/c2ccccc2O)c2ccccc2n1,-18%,-17%,?,-1%,-3%,?
Cc1cc(C(=O)Cn2c(CO)nc3ccccc32)c(C)n1C,-8%[11.6 µM],-3%,-11%,-26%,79µM*,6%
O=C(N/N=C/c1c[nH]c2ccccc12)c1cccc(O)c1,-3%,-19%,-9%,-5%[60.1 µM],12%,-22%
CCCn1c2ccccc2c2nnc(SCCN3CCOCC3)nc21,0%,-16%,?,-1%,60%,-8%
C=CCn1c(SCC)nc2ccccc2c1=O,/,/,/,-16%,11%,-3%
N#CCC(=O)Nc1ccc(C(=O)OCC(=O)c2ccc3c(c2)NC(=O)CO3)cc1,?,?,/,?,22µM*,?
CC(=O)NC(Cc1ccc(Cl)cc1)C(=O)NCC(N)C(=O)c1ccccc1 (configuration not stated),/,/,/,-5%,7%,12%
Cc1c(NC(=O)c2ccc(N3CCCC3)c([N+](=O)[O-])c2)cccc1-c1nc2ccccc2s1,1%[11.6 µM],7%,2%,1%,79µM*,-7%
COc1cc(/C=N/Nc2ccccc2[N+](=O)[O-])cc(OC)c1O,-1%,-10%,2%,5%,60%,2%
O=C1C=C(Nc2cccnc2)c2ccccc2C1=O,-21%,32µM*,/,-14%,50µM*,-7%
O=C(O)c1ccccc1N=Nc1c(O)[nH]c2ccc([N+](=O)[O-])cc12,?,22µM*,50µM*,-42%,?,?
Cc1cc(C)cc(-n2c3nc4ccccc4nc3c3c(=O)n(Cc4ccco4)cnc32)c1,-11%,?,35µM*,-11%,2%,-8%
O=C1CC(c2ccco2)CC(O)=C1C=Nc1ccc(Br)cc1 (configuration not stated),-22%,?,?,?,?,-5%
Cc1nc(N=Nc2cc([N+](=O)[O-])ccc2Cl)c(COP(=O)(O)O)c(C=O)c1O,/,/,/,27µM*,/,/
CC1=NN(c2nc(-c3ccc(C)cc3)cs2)C(=O)C1N=Nc1cccc(C)c1 (configuration not stated),-23%,-14%,?,-4%,11%,4%
CC(C)(C)n1ncc2c(=O)n(Cc3c(Cl)cccc3Cl)cnc21,/,/,/,8%,5%,-14%
O=C(CSc1nc(O)cc(=O)n1-c1ccccc1)NCc1ccccc1,-18%,-5%,3%,-26%,40µM*,-3%
CCOC(=O)C(C(C)=O)C(c1ccc(OC)cc1)C(C(C)=O)C(=O)OCC (configuration not stated),-22%,3%,-22%,-1%,18%,1%
CCOc1cc(C2Nc3ccccc3-c3nnc(SCc4ccccc4)nc3O2)ccc1OC (configuration not stated),/,-16%,17%,-5%,-6%,-13%
COC(=O)CCNC(=O)Cc1ccc(S(=O)(=O)N2CCCCC2)s1,-1%[11.6 µM],79µM*,/,-18%,?,-5%
SMILES,WRN helicase inh,POLH inh,Pol beta inh,POLK inh,Pol iota inh,FEN1 inh
N=C1SC(c2ccccc2)C(=O)N1c1ncc(Cc2ccccc2Cl)s1 (configuration not stated),?,?,18µM*,?,?,1%
Oc1ccc2ccccc2c1N=Nc1ccc(F)cc1,-14%,-15%,-10%,-14%,-28%,-1%
CCC1=NN2C(=N)/C(=C\c3cccn3-c3ccc(Cl)cc3)C(=O)N=C2S1,-23%,?,28µM*,-20%,?,-1%
COc1ccc(CCNC(=O)Cn2nc(C)c3c(C)n(-c4ccccc4)nc3c2=O)c(OC)c1,-13%,-6%,35%,0%,?,18%
CCCCn1c(N)c(-c2nc3ccccc3s2)c2c([N+](=O)[O-])nn(C)c(=O)c21,-16%,-7%,-7%,14%,-17%,4%
O=C(Cc1cccs1)Nc1ccc(-c2nnn(CC(=O)N3CCOCC3)n2)cc1,3%,-1%,18µM*,-1%,1%,6%
OC(CN1CCCCC1)c1ccccc1 (configuration not stated),/,/,/,2%,13%,-8%
C=CCc1ccccc1OCCSc1nc(-c2ccccc2F)nc2cc(=O)[nH]n12,/,?,10µM*,-39%,?,-6%
O=C(O)COc1ccccc1/C=N/NC(=O)CSc1nc2ccccc2n1Cc1ccccc1Cl,-21%,-12%,79µM*,-5%,?,3%
COCCn1c(=O)c(-c2ccc(Cl)cc2)nc2cnc(N3CCOCC3)nc21,/,/,/,-6%[60.1 µM],/,/
COc1ccc(NC(=O)C2CCCN(S(=O)(=O)c3ccc4c(c3)CCCN4C(C)=O)C2)cc1 (configuration not stated),-3%,19%,4%,-16%,79µM*!,14%
CSc1cccc(NC(=O)CN(c2ccccc2)S(=O)(=O)N(C)C)c1,-18%,?,10µM*,-17%,?,7%
COc1cccc(NC(=O)Cn2nc(Cc3cccnc3)c3ccccc3c2=O)c1,5%,-15%,7%,-9%,15%,-1%
N#Cc1c(-c2ccccc2)nc(SCc2ccc(Cl)cc2)[nH]c1=O,-25%,79µM*,?,-2%,?,-22%
C=C1c2cccc(O)c2C(O)=C2C(=O)[C@@]3(O)C(O)=C(C(N)=O)C(=O)[C@@H](N(C)C)[C@@H]3[C@@H](O)[C@H]12,/,/,/,1.8µM*,/,/
O=S(=O)(c1ccc(C(F)(F)F)cc1)N1CCN(c2nc(-c3cccs3)nc3ccccc23)CC1,/,/,/,11%,23%,10%
